{"source": "PubChem BioAssay AID602245", "about": "(The Scripps Research Institute Molecular Screening Center, 2012)", "assay": "RTF inhibitors shifting pCa50 of muscle force – permeabilized porcine cardiac fibers, force transducer, powder samples, mechanism study for cardiac RTF inhibitor project, late-stage follow-up (AID 602245)", "conditions": "pig permeabilized cardiac fiber tension, pCa50 shift, at 10 µM; delta pCa50: measured here: shift in calcium sensitivity, stronger effect = lower value; fold change of Ca2+ KD: stronger effect = higher value; maximal force change: measured here: effect on maximal fiber force", "note": "Active and inactive are the calls of the source.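 How the source made its calls: active means compound that raised the calcium level needed for half-maximal fiber tension by more than 10% versus solvent alone; inactive means the rest.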"}
{"smiles": "NCCCCCCNS(=O)(=O)c1cccc2c(Cl)cccc12", "values": [{"measurement": "delta pCa50", "result": -0.116}, {"measurement": "fold change of Ca2+ KD", "result": "1.31 (active)"}, {"measurement": "maximal force change", "result": -4.5, "unit": "%"}]}
